Common to all, as to experiment: DAPPL (digital affinity profiling via proximity ligation, sequencing); 10 mM Tris-HCl pH 7.5, 50 mM NaCl, 1 mM DTT, 4% glycerol, room temperature, 30 min; GST-TFs on glutathione beads, 16-mer random dsDNA library, 0.1% formaldehyde crosslink after washing; high values mean tight binding
One test has as its target T1, FEV (Homo sapiens, UniProt Q99581 1-238).
T1 sequence: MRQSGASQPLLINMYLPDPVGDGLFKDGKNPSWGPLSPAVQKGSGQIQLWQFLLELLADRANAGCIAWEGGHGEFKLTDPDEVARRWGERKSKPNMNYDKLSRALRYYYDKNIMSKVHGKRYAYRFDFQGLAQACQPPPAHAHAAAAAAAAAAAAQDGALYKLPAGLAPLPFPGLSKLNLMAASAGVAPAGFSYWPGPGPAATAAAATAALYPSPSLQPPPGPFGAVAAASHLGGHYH
Conditions: protein: recombinant; tags: N-terminal GST; dsDNA, one strand shown. A digest of the protocol:
(§1)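 In yeast, human transcription factors were expressed with a GST fusion, then pulled down on glutathione beads and given DNA barcodes. Pooled with a tag-only sample, they were exposed to 200 nmole of a 16-mer random double-stranded DNA library (Tris/NaCl/DTT/glycerol buffer, room temperature, 30 min), washed, crosslinked with 0.1% formaldehyde, proximity-ligated using BsaI/T4 ligase for 1 h at 37 °C, PCR-amplified and read on an Illumina NextSeq500. Each hexamer's frequency of reads for a factor, divided by the matching frequency for the tag-only sample, gives the binding signal.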

The next test has as its target ETV5 (Homo sapiens, UniProt P41161 1-510). The note with it: protein: recombinant; tags: N-terminal GST; dsDNA, one strand shown. A digest of the protocol: as §1
The next test concerns the target HSF1 (Homo sapiens, UniProt Q00613 1-529). Conditions: protein: recombinant; tags: N-terminal GST; chain copies: 3; dsDNA, one strand shown. A digest of the protocol: as §1
The target of another test is T2, SPIC (Homo sapiens, UniProt Q8N5J4 1-248).
T2 sequence: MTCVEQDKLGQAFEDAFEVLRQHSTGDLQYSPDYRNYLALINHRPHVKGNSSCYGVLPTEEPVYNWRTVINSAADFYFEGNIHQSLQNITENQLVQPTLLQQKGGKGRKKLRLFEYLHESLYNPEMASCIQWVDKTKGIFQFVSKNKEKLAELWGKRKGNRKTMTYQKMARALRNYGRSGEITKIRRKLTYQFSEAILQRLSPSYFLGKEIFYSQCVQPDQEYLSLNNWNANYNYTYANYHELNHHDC
The note with it: protein: recombinant; tags: N-terminal GST; dsDNA, one strand shown. The method in brief:
as §1

The target in the next test is ELF4 (Homo sapiens, UniProt Q99607 1-663). Conditions: protein: recombinant; tags: N-terminal GST; dsDNA, one strand shown. A digest of the protocol:
as §1

The target in a further test is T3, ELK4 (Homo sapiens, UniProt P28324-2 1-405).
T3 sequence: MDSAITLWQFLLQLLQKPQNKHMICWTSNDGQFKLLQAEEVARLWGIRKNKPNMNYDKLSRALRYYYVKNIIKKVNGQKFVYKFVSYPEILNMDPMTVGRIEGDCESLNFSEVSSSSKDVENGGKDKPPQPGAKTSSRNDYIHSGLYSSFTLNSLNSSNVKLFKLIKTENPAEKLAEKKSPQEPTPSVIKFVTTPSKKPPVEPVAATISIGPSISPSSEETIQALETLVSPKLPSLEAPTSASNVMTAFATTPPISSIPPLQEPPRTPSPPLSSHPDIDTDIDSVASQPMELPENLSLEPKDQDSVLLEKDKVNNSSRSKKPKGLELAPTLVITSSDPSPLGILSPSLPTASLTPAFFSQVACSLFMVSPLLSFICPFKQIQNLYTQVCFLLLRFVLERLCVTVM
The note with it: protein: recombinant; tags: N-terminal GST; dsDNA, one strand shown. A digest of the protocol:
as §1

For a further test, the target named is T4, ETV2 (Homo sapiens, UniProt O00321 1-342).
T4 sequence: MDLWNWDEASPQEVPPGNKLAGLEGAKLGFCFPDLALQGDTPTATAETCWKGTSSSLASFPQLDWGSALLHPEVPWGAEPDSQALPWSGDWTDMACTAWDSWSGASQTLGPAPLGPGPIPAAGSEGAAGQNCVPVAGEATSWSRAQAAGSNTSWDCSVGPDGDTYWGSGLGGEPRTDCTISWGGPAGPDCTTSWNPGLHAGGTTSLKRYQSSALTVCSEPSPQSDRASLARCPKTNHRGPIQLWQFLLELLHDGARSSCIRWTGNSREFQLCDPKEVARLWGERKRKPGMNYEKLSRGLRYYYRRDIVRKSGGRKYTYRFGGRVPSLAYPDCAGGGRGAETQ
The note with it: protein: recombinant; tags: N-terminal GST; dsDNA, one strand shown. A digest of the protocol: as §1

A further test has as its target T5, ELF3 (Homo sapiens, UniProt P78545 1-371).
T5 sequence: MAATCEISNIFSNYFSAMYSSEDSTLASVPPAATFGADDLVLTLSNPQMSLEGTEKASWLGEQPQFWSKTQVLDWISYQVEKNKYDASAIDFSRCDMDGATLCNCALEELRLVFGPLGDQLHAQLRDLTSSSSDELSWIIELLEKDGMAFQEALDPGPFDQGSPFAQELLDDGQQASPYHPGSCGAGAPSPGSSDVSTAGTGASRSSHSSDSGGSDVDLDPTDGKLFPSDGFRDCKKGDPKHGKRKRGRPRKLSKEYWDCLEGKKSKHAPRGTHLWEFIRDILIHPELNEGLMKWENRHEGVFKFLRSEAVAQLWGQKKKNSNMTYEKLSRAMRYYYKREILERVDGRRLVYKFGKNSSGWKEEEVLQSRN
The note with it: protein: recombinant; tags: N-terminal GST; dsDNA, one strand shown. The method in brief: as §1

The target of a further test is CRX (Homo sapiens, UniProt O43186 1-299). The note with it: protein: recombinant; tags: N-terminal GST; dsDNA, one strand shown. The method in brief: as §1
CRX, sequence (O43186 whole entry): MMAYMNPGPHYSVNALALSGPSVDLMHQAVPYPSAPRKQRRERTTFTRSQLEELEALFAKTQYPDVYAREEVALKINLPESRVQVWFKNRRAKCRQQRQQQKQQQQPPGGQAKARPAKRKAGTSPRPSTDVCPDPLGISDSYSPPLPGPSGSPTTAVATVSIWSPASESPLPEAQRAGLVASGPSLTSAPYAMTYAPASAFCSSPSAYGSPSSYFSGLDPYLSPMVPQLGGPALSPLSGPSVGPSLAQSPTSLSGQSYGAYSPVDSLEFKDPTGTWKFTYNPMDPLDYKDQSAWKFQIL
The target in the next test is ETV1 (Homo sapiens, UniProt P50549 1-477). The note with it: protein: recombinant; tags: N-terminal GST; dsDNA, one strand shown. A digest of the protocol: as §1
ETV1, sequence (P50549 whole entry): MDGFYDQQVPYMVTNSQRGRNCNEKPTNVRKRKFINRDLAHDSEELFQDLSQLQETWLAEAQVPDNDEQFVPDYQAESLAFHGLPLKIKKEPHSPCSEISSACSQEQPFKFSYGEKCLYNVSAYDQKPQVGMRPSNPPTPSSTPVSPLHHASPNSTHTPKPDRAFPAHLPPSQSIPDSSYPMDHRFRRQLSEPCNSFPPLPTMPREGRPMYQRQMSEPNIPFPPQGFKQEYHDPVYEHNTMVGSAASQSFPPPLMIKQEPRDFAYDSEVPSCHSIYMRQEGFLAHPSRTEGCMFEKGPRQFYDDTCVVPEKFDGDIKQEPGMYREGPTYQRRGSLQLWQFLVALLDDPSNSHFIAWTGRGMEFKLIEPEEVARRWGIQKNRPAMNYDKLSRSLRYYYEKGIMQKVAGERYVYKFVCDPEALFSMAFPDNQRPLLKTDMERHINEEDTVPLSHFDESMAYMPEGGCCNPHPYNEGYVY

HSF1, sequence (Q00613 whole entry): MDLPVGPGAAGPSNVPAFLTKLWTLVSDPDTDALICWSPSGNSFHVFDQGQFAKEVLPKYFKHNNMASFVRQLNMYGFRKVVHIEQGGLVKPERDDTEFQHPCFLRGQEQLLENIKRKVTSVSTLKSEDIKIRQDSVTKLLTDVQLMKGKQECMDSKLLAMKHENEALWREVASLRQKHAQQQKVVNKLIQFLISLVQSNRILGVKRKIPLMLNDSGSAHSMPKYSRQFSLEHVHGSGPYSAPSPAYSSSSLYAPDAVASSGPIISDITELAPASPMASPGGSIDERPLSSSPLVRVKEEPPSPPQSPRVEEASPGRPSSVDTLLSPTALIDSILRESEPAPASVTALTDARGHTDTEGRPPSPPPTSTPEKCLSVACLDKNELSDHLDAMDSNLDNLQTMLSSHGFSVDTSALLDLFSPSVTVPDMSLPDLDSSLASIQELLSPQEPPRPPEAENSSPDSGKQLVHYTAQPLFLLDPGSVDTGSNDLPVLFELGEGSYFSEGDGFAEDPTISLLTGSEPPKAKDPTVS
ELF4, sequence (Q99607 whole entry): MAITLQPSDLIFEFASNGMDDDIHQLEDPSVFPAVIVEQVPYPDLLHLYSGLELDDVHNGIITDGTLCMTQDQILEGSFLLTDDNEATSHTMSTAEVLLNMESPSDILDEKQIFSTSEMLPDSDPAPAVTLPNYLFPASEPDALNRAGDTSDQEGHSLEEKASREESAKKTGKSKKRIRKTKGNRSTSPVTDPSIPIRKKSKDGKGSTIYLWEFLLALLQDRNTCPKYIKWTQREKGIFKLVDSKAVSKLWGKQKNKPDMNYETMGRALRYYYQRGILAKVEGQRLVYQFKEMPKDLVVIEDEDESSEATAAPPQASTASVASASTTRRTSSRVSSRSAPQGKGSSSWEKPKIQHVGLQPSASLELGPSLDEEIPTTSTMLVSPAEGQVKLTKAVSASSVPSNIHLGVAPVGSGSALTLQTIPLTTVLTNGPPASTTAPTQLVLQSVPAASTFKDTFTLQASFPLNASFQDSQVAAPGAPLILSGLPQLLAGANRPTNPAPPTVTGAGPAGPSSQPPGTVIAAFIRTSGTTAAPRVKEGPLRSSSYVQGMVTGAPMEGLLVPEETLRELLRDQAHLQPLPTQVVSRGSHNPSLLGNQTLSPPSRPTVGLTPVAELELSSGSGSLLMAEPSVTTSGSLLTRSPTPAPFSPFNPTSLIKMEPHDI
ETV5, sequence (P41161 whole entry): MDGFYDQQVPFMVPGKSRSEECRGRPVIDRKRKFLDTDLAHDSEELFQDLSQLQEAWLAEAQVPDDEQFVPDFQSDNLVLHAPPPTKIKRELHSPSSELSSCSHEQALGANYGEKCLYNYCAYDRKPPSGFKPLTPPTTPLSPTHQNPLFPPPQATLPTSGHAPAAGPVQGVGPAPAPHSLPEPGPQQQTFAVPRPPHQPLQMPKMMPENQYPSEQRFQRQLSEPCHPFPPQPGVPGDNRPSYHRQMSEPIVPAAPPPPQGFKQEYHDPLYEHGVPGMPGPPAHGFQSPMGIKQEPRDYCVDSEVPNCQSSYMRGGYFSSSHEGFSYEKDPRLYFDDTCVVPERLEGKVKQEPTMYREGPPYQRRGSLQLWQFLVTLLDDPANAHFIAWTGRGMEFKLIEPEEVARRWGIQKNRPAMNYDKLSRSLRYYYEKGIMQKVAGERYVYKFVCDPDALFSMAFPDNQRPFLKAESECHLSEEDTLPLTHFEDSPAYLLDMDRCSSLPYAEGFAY

For the sequence GCTTAT, the binding signal with FEV is 1.21 fold enrichment (6-mer frequency, TF over GST control); with ETV5, 1.23 fold enrichment (6-mer frequency, TF over GST control); in the test with HSF1, 1.89 fold enrichment (6-mer frequency, TF over GST control); in the test with SPIC, 1.42 fold enrichment (6-mer frequency, TF over GST control); with ELF4 it was 1.23 fold enrichment (6-mer frequency, TF over GST control); with ELK4, 1.28 fold enrichment (6-mer frequency, TF over GST control). The binding signal with ETV2 was 1.11 fold enrichment (6-mer frequency, TF over GST control); with ELF3, 1.29 fold enrichment (6-mer frequency, TF over GST control); with CRX it was 2.89 fold enrichment (6-mer frequency, TF over GST control); in the test with ETV1, 1.35 fold enrichment (6-mer frequency, TF over GST control).

On to ATCGTT, for which the binding signal with ETV5 is 1 fold enrichment (6-mer frequency, TF over GST control); with HSF1 it was 1.02 fold enrichment (6-mer frequency, TF over GST control); with SPIC, 1.03 fold enrichment (6-mer frequency, TF over GST control); with ELF4 it was 1.04 fold enrichment (6-mer frequency, TF over GST control); in the test with ELK4, 1.12 fold enrichment (6-mer frequency, TF over GST control); in the test with ETV2, 1.13 fold enrichment (6-mer frequency, TF over GST control). The binding signal in the test with ELF3 was 1.03 fold enrichment (6-mer frequency, TF over GST control); with CRX it was 1.14 fold enrichment (6-mer frequency, TF over GST control); with ETV1 it was 1.06 fold enrichment (6-mer frequency, TF over GST control).

With CTATTA, the binding signal is 1.14 fold enrichment (6-mer frequency, TF over GST control) with ETV5; 1.3 fold enrichment (6-mer frequency, TF over GST control) in the test with HSF1; 1.07 fold enrichment (6-mer frequency, TF over GST control) with SPIC; 1.14 fold enrichment (6-mer frequency, TF over GST control) in the test with ELF4; 1.09 fold enrichment (6-mer frequency, TF over GST control) with ELK4; 1.13 fold enrichment (6-mer frequency, TF over GST control) with ETV2. Moreover, the binding signal is 1.03 fold enrichment (6-mer frequency, TF over GST control) in the test with ELF3; 1.76 fold enrichment (6-mer frequency, TF over GST control) with CRX; 1.14 fold enrichment (6-mer frequency, TF over GST control) in the test with ETV1.

CCGCTA: the binding signal in the test with FEV was 1.33 fold enrichment (6-mer frequency, TF over GST control); in the test with ETV5, 1.23 fold enrichment (6-mer frequency, TF over GST control); with HSF1, 1.17 fold enrichment (6-mer frequency, TF over GST control); with SPIC it was 1.44 fold enrichment (6-mer frequency, TF over GST control); with ELF4, 1.33 fold enrichment (6-mer frequency, TF over GST control); with ELK4, 1.3 fold enrichment (6-mer frequency, TF over GST control). Also, the binding signal in the test with ETV2 was 1.37 fold enrichment (6-mer frequency, TF over GST control); with ELF3, 1.38 fold enrichment (6-mer frequency, TF over GST control); with CRX, 1.28 fold enrichment (6-mer frequency, TF over GST control); with ETV1 it was 1.36 fold enrichment (6-mer frequency, TF over GST control).

As to ATCCAA, the binding signal is 1.19 fold enrichment (6-mer frequency, TF over GST control) in the test with FEV; 1.13 fold enrichment (6-mer frequency, TF over GST control) with ETV5; 1.29 fold enrichment (6-mer frequency, TF over GST control) with HSF1; 1.12 fold enrichment (6-mer frequency, TF over GST control) with SPIC; 1.23 fold enrichment (6-mer frequency, TF over GST control) with ELF4; 1.16 fold enrichment (6-mer frequency, TF over GST control) in the test with ELK4. For the same sequence, the binding signal is 1.09 fold enrichment (6-mer frequency, TF over GST control) with ETV2; 1.28 fold enrichment (6-mer frequency, TF over GST control) with ELF3; 1.63 fold enrichment (6-mer frequency, TF over GST control) in the test with CRX; 1.18 fold enrichment (6-mer frequency, TF over GST control) in the test with ETV1.

On to TAGAAG, for which the binding signal in the test with ETV5 was 1.08 fold enrichment (6-mer frequency, TF over GST control); with HSF1 it was 2.77 fold enrichment (6-mer frequency, TF over GST control); with SPIC, 1.31 fold enrichment (6-mer frequency, TF over GST control); in the test with ELF4 it was 1.19 fold enrichment (6-mer frequency, TF over GST control); with ELK4, 1.16 fold enrichment (6-mer frequency, TF over GST control); with ETV2, 1.18 fold enrichment (6-mer frequency, TF over GST control). The binding signal with ELF3 is 1.18 fold enrichment (6-mer frequency, TF over GST control); with CRX it was 1.72 fold enrichment (6-mer frequency, TF over GST control); in the test with ETV1 it was 1.06 fold enrichment (6-mer frequency, TF over GST control).

Consider TGTGGA, for which the binding signal was 1.04 fold enrichment (6-mer frequency, TF over GST control) with ETV5; 1.13 fold enrichment (6-mer frequency, TF over GST control) with HSF1; 1.11 fold enrichment (6-mer frequency, TF over GST control) with SPIC; 1.06 fold enrichment (6-mer frequency, TF over GST control) in the test with ELF4; 1.15 fold enrichment (6-mer frequency, TF over GST control) with ELK4; 1.13 fold enrichment (6-mer frequency, TF over GST control) in the test with ETV2. The binding signal is 1 fold enrichment (6-mer frequency, TF over GST control) with ELF3; 1.06 fold enrichment (6-mer frequency, TF over GST control) in the test with CRX; 1.03 fold enrichment (6-mer frequency, TF over GST control) with ETV1.

Consider CTAAAT, for which the binding signal with FEV was 1.3 fold enrichment (6-mer frequency, TF over GST control); with ETV5, 1.42 fold enrichment (6-mer frequency, TF over GST control); in the test with HSF1 it was 1.59 fold enrichment (6-mer frequency, TF over GST control); with SPIC it was 1.38 fold enrichment (6-mer frequency, TF over GST control); in the test with ELF4, 1.36 fold enrichment (6-mer frequency, TF over GST control); with ELK4, 1.42 fold enrichment (6-mer frequency, TF over GST control). Further, the binding signal was 1.33 fold enrichment (6-mer frequency, TF over GST control) with ETV2; 1.46 fold enrichment (6-mer frequency, TF over GST control) with ELF3; 1.9 fold enrichment (6-mer frequency, TF over GST control) with CRX; 1.42 fold enrichment (6-mer frequency, TF over GST control) with ETV1.
